This is a sample that favours compounds with a hit; in the whole collection about 5.7% have one here.
KDM4E inh – qHTS Assay for Inhibitors of Human Jumonji Domain Containing 2E (JMJD2E). Lysine-specific demethylase 4E (Homo sapiens), B2RXH2. JMJD2E catalytic domain, FDH-coupled NADH fluorescence (FDH is formaldehyde dehydrogenase). Potency, µM (series often up to 57.1 µM), usual class: inhibitors. 230,000 tested, 1.6% active. AID 2147, 2009; active = well fitted inhibition curve with a large enough effect, not every such curve was filed as active; inconclusive = small, poorly fitted or top-dose-only effect, or another doubt; inactive = no such curve, though single readings can be large or run the other way; note: nearly all actives have a fitted effect of over 50% in size
HP1b binding inh – HTS for Inhibitors of HP1-beta Chromodomain Interactions with Methylated Histone Tails | 390,000 tested, 0.56% active | Potency, µM (top dose mostly 114 µM), hits mostly inhibitors | Chromobox protein homolog 1 (Homo sapiens), P83916 | AlphaScreen HP1-beta / biotin-H3K9me3 peptide binding; note: nearly all actives have a fitted effect of over 70% in size
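Compound inhibition of the preformed complex between 50 nM HP1-beta and 50 nM biotinylated H3K9me3 peptide was read by AlphaScreen. Buffer was PBS pH 7.4 with 0.01% Tween-20. Incubations ran 30 min at room temperature, with 10 ug/mL donor/acceptor beads.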
L3MBTL1 block – qHTS Assay for the Inhibitors of L3MBTL1; Lethal(3)malignant brain tumor-like protein 1 (Homo sapiens), Q9Y468; AlphaScreen L3MBTL1–H3K9me1 peptide binding; Potency, µM (series often up to 57.1 µM), usual class: inhibitors; 230,000 tested, 0.66% active; AID 485360, 2010; note: nearly all actives have a fitted effect of over 60% in size
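Read-out is AlphaScreen signal from streptavidin donor and nickel chelate acceptor beads (10 ug/mL final each) bridging L3MBTL1 (50 nM) and biotinylated K9-monomethylated H3(1-15) peptide (75 nM), after 30 min compound exposure at room temperature.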
JMJD2A Tudor inh – qHTS Assay for Inhibitors of JMJD2A-Tudor Domain | 390,000 tested, 4.4% active | AID 504339, 2011 | Lysine-specific demethylase 4A (Homo sapiens), O75164 | Potency, µM (doses to about 114 µM), hits mostly inhibitors | AlphaScreen JMJD2A-Tudor / H3K4me3 peptide binding; note: nearly all actives have a fitted effect of over 50% in size
PI5P4K alpha inh – qHTS for Inhibitors of phosphatidylinositol 5-phosphate 4-kinase (PI5P4K); Phosphatidylinositol 5-phosphate 4-kinase type-2 alpha (Homo sapiens), P48426; 330,000 tested, 1.2% active; AID 652105, 2013; PI5P4Kalpha enzyme, ADP-Glo luminescence, 60 min; active compounds read low; max response, %; active = max response of -50% or lower; inconclusive = between -30% and -50%; inactive = -30% or higher; note: value at the top dose of about 77 µM
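Luminescence from ADP-Glo served as readout of PI5P4Kalpha activity in a qHTS format. Reaction: enzyme, substrate, compound, ATP at 5 microM final, 60 min at RT.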
BAZ2B inh – qHTS Assay for Inhibitors of BAZ2B | Potency, µM (highest dose often 114 µM), hits mostly inhibitors | Bromodomain adjacent to zinc finger domain protein 2B (Homo sapiens), Q9UIF8 | AID 504333, 2011 | AlphaScreen BAZ2B-H3K14Ac peptide displacement | 360,000 tested, 4.4% active; note: nearly all actives have a fitted effect of over 60% in size
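AlphaScreen displacement of biotin-H3(5-23)K14Ac peptide (50 nM final) from BAZ2B (50 nM final) in PBS pH 7.4, 0.01% Tween-20; complex preformed 30 min RT, then compounds (top 110 uM) 30 min RT, beads 20 min dark.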
Large screens that a line does not name were inactive. Unless noted, calls come from the whole dose curve; as a rule, active = well fitted inhibition curve with a large enough effect; inconclusive = small, poorly fitted or top-dose-only effect; inactive = no such curve, though single readings can be large or run the other way.

COc1cc(/C=N/Nc2ccccc2C(F)(F)F)ccc1O	HP1b binding inh inconclusive, JMJD2A Tudor inh 56µM
Cc1cc2nc3c(=O)n(C)c(=O)n(C)c3nc2cc1N=CN(C)C	none (no result: KDM4E inh, L3MBTL1 block, PI5P4K alpha inh)
COC(=O)c1cn(C(=O)c2cc(Br)ccc2Cl)c2ccccc12	none (no result: KDM4E inh)
COc1cc(O)c(C(CCN2CCN(c3ccccc3)CC2)c2ccc3c(c2)OCO3)c(OC)c1 (stereo unspecified)	KDM4E inh inconclusive, JMJD2A Tudor inh 18µM, BAZ2B inh 10µM (no result: L3MBTL1 block)
COCCN(C(=O)c1cc2c(s1)CCC2)c1c(N)n(CC(C)C)c(=O)[nH]c1=O	L3MBTL1 block inconclusive, JMJD2A Tudor inh inconclusive, PI5P4K alpha inh inconclusive, BAZ2B inh 56µM (no result: KDM4E inh)
CCOC(=O)N1CCN(C(=O)CCc2nc3sc4c(c3c(=O)[nH]2)CCCC4)CC1	none
Cc1nc2[nH]c(=S)[nH]c2cc1Br	JMJD2A Tudor inh 45µM
C/C(CC(=O)Nc1cccc2c1CCCC2)=N\NC(=O)c1ccccc1N	KDM4E inh inconclusive (no result: PI5P4K alpha inh)
CCN(c1ccccc1)S(=O)(=O)c1ccc2c(c1)CC(C)N2C(=O)C1CC1 (stereo unspecified)	none (no result: KDM4E inh, L3MBTL1 block)
COc1ccc(-c2coc3cc(OC(C)=O)ccc3c2=S)cc1	HP1b binding inh inconclusive, JMJD2A Tudor inh 45µM, PI5P4K alpha inh inconclusive (no result: KDM4E inh, L3MBTL1 block, BAZ2B inh)
CO/N=C/NC(=O)c1ccc([N+](=O)[O-])c(CS(=O)(=O)c2ccc(Cl)cc2)c1	JMJD2A Tudor inh inconclusive, PI5P4K alpha inh -50
CC(=O)Nc1nc2ccccc2n1CCN(C)C	JMJD2A Tudor inh 40µM
CCCCCCOc1ccc(C2C(=O)N(C3CCCCC3)CC(=O)N2CCCC)cc1 (stereo unspecified)	none (no result: KDM4E inh, L3MBTL1 block, PI5P4K alpha inh)
Cc1cc2c(s1)c1cnn(Cc3cccc(F)c3F)c(=O)c1n2C	none (no result: KDM4E inh, HP1b binding inh, L3MBTL1 block, PI5P4K alpha inh, BAZ2B inh)
CCOC1=NC(=C(c2ccccc2)c2ccccc2)OC1=O	JMJD2A Tudor inh 25µM (no result: KDM4E inh, L3MBTL1 block, BAZ2B inh)
CCc1ccc(-c2nc3c(=O)n(C)c(=O)nc-3n(CC)n2)cc1	none (no result: KDM4E inh, L3MBTL1 block, PI5P4K alpha inh, BAZ2B inh)
Cc1ccc(-n2ncc3c(N4CCN(CCO)CC4)ncnc32)cc1Cl	none (no result: KDM4E inh, L3MBTL1 block, PI5P4K alpha inh)
COc1ccc(C2Nc3ccccc3C(=O)N2Cc2ccccc2)cc1COc1cccc(Cl)c1 (stereo unspecified)	none (no result: KDM4E inh, HP1b binding inh, L3MBTL1 block, PI5P4K alpha inh, BAZ2B inh)
CCC(C)(C)n1nnnc1C(c1ccc(O)cc1)N1CCc2ccccc2C1 (stereo unspecified)	HP1b binding inh inconclusive, JMJD2A Tudor inh 89µM
Oc1cccc2c(NC(=S)Nc3ccc(SC(F)F)cc3)cccc12	KDM4E inh inconclusive, HP1b binding inh inconclusive, L3MBTL1 block inconclusive, JMJD2A Tudor inh inconclusive, BAZ2B inh 45µM
O=C(O)CCCCC1CCSS1 (stereo unspecified)	L3MBTL1 block 3.2µM, BAZ2B inh 1µM
COc1ccc(C(=O)CCC(=O)Nc2cc(Cl)c(O)c(Cl)c2)cc1	PI5P4K alpha inh -77 (no result: KDM4E inh, L3MBTL1 block)
CCNc1nc(NCC)nc(N/N=C/c2cc(OC)c(OC)c(OC)c2)n1	KDM4E inh inconclusive
O=c1c2[nH]cnc2n(-c2cccc(Br)c2)c(=O)n1Cc1ccccc1	none (no result: KDM4E inh, L3MBTL1 block)
O=C(O)Cc1ccc(NC(=O)COc2ccc3ccccc3c2)cc1	none (no result: KDM4E inh, L3MBTL1 block)
COc1cccc(NC(=O)CSCn2nnc3c(=O)[nH]c(Cc4ccc(F)cc4)nc32)c1	none (no result: KDM4E inh, L3MBTL1 block, PI5P4K alpha inh)
CCc1cc2c(=O)c(-c3nc4ccccc4[nH]3)coc2c(CN2CCCCC2)c1O	KDM4E inh inconclusive, BAZ2B inh 79µM
O=C(NCc1ccccc1)C(=O)NCC(c1cccs1)S(=O)(=O)c1ccccc1 (stereo unspecified)	none (no result: KDM4E inh, L3MBTL1 block, PI5P4K alpha inh)
Cc1ccc(/C=N/N2CCN(Cc3cccc4ccccc34)CC2)o1	HP1b binding inh inconclusive, JMJD2A Tudor inh 50µM, BAZ2B inh 50µM (no result: L3MBTL1 block)

Screens: PubChem, National Center for Advancing Translational Sciences (NCATS)
